Test [1] relates to PRMT1 (protein arginine N-methyltransferase 1). Briefly: PRMT1 binders on small-molecule microarrays, primary screen, biochemical, small-molecule microarray, 635 nm fluorescence (AID 1088).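 Also: binding of Prmt1 protein to compounds spotted on small-molecule microarray slides.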 As to conditions: small-molecule microarray binding, higher = more signal.
The nature of test [2]: yeast growth modulation, basal conditions, primary screen, YJM789 clinical isolate, OD600, 24 h (AID 1089).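 Also: growth of clinical yeast isolate S. cerevisiae YJM 789 seeded 1000 cells per well; test concentration not given here.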 As to conditions: S. cerevisiae YJM789 growth, higher = more signal, called active from +8 up or from −8 down.
Test [3] is described as follows: fission yeast growth modulation, primary screen, strain 972, OD600, 24 h, no modulator (AID 1090).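 Also: basal condition with compound alone and no growth modifier present; test concentration not given here.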 Conditions: S. pombe 972 growth, higher = more signal, called active from +8 up or from −8 down.
A short description of test [4]: S. cerevisiae growth modulation with rapamycin, primary screen, strain BY4716, OD600, 96 h (AID 1091). Also: test concentration not given here. As to conditions: higher = more signal, called active from +8 up or from −8 down.
For test [5], the target named is Torsin-1A-interacting protein 2 (Homo sapiens) (UniProt Q8NFQ8). Briefly: LULL1 binders on small-molecule microarray, primary screen, cell lysate, human LULL1 lysate, 635/667 nm fluorescence (AID 1092).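 Also: probe is lysate of COS7 cells overexpressing human LULL1; score merges per-feature 667 nm fluorescence with signal-to-noise.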 As to conditions: hLULL1 lysate binding, 635 nm fluorescence, higher = more signal.
The nature of test [6]: E. coli growth modulation, two-sided OD650, primary screen, E. coli filamentation project, strain DRC41, 24 h (AID 1093).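 Also: MC1000 strain lacking acrAB efflux and sulA so SOS filamentation is blocked; test concentration not given here.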 Conditions: OD650, 24 h, higher = more signal, called active from +8 up or from −8 down.
Test [7] in a line: small-molecule microarray binders of probe aLefty2, primary screen, biochemical, biotinylated probe, 635/667 nm fluorescence (AID 1094).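 Also: score merges spot fluorescence near 667 nm with spot signal-to-noise ratio.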 As to conditions: higher = more signal.
In test [8] the test system is Noggin (protein binding on small-molecule microarray). Description: Noggin binders on small-molecule microarray, primary screen, biochemical, 635/667 nm fluorescence (AID 1095).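 Also: score merges 667 nm feature fluorescence with signal to noise over triplicate slides.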 As to conditions: 635 nm fluorescence, higher = more signal.
In test [9] the target is Neurogenic locus notch homolog protein 3 (Homo sapiens) (UniProt Q9UM47). Description: NOTCH3 binders on small-molecule microarray, primary screen, biochemical, 635/667 nm fluorescence (AID 1096). Conditions: NOTCH3 binding, 635 nm fluorescence, higher = more signal.
Test [10] can be described thus: small-molecule microarray binders of probe aEGFR, primary screen, biochemical, biotinylated probe, 635/667 nm fluorescence (AID 1097).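 Also: probe is a biotinylated anti-EGFR antibody binding compounds printed on slides; score combines fluorescence near 667 nm and signal to noise of each spot.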 Conditions: higher = more signal.
Test [11] concerns Plasmodium falciparum Sir2 (PF13_0152, Sir2A). Briefly: pfSir2 binders on small-molecule microarrays, primary screen, biochemical, small-molecule microarray, 635 nm fluorescence (AID 1098).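 Also: score merges spot fluorescence intensity with its signal-to-noise ratio.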 As to conditions: small-molecule microarray binding, fluorescence 635 nm; higher = more signal.
Test [12] is described as follows: small-molecule microarray binders of probe aDKK1, primary screen, biochemical, biotinylated probe, 635/667 nm fluorescence (AID 1099).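 Also: score merges 667nm spot fluorescence with signal to noise across triplicate slides; reference of the scale not given here.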 Conditions: higher = more signal.
A short description of test [13]: small-molecule microarray binders of probe aCHRDL2, primary screen, biochemical, biotinylated probe, 635/667 nm fluorescence (AID 1100). Conditions: higher = more signal.
Test [14] in a line: splicing luciferase reporter signal modulators, primary screen, spliceosome inhibition project, cell-based, HEK293, splice +/- reporter (AID 1101).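 Also: HEK293 cells carrying a splicing-competent luciferase reporter gene; test concentration not given here.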 Conditions: luminescence, 24 h, higher = more signal, called active from +8 up or from −8 down. (In general: Reporter assays use an easily measured gene product as a stand-in for the process of interest.)
Test [15] concerns the target Fibroblast growth factor 10 (Homo sapiens) (UniProt O15520). Briefly: FGF10 binders on small-molecule microarrays, primary screen, biochemical, small-molecule microarray, 635 nm fluorescence (AID 1102). Conditions: FGF10 binding, fluorescence 635 nm, higher = more signal.
Test [16] relates to glycogen synthase kinase-3 (GSK3A per assay name; protocol says GSK3B). Description: GSK3 binders on small-molecule microarrays, primary screen, biochemical, small-molecule microarray, 635 nm fluorescence, GSK3A (AID 1103). Also: the record names both GSK3A and GSK3B. As to conditions: small-molecule microarray binding, fluorescence 635 nm; higher = more signal.
The target of test [17] is Epidermal growth factor receptor (Homo sapiens) (UniProt P00533). Briefly: EGFR binders on small-molecule microarrays, primary screen, biochemical, small-molecule microarray, 635 nm fluorescence (AID 1104).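 Also: score merges 667 nm emission intensity with spot signal to noise over triplicate slides.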 Conditions: EGFR binding, higher = more signal.
The target in test [18] is Follistatin-related protein 3 (Homo sapiens) (UniProt O95633). Briefly: FSTL3 binders on small-molecule microarrays, primary screen, biochemical, small-molecule microarray, 635 nm fluorescence (AID 1105).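 Also: score merges emission near 667 nm and signal to noise per printed spot across three slides.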 As to conditions: FSTL3 binding, higher = more signal.
In test [19] the target is Dickkopf-related protein 1 (Homo sapiens) (UniProt O94907). Description: DKK1 binders on small-molecule microarrays, primary screen, biochemical, small-molecule microarray, 635 nm fluorescence scan (AID 1106).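 Also: score merges emission near 667 nm with signal to noise over three replicate slides.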 Conditions: DKK1 binding, higher = more signal.
In test [20] the test system is Inhibin beta A chain (activin A). Description: INHBA (activin A) binders on microarrays, primary screen, biochemical, small-molecule microarray, 635 nm fluorescence scan (AID 1107).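 Also: mouse activin A protein probed at 4.33 µg/mL on printed slides; score merges bound-protein fluorescence near 667 nm with spot signal-to-noise.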 As to conditions: small-molecule microarray binding, higher = more signal.

In PubChem BioAssay one finds composite z-score and z-score data, which are given here for four compounds.

Calls of active or inactive are those of the source.

Chain of Dickkopf-related protein 1 (Homo sapiens) (O94907 whole entry, looked up): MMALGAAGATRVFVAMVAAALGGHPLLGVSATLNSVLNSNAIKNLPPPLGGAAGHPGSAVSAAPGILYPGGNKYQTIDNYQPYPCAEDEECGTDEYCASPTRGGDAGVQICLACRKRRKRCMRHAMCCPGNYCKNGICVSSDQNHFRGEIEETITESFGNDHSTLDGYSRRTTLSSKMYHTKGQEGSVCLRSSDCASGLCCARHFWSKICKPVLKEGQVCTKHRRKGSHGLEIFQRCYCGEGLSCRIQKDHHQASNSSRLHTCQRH
Chain of Neurogenic locus notch homolog protein 3 (Homo sapiens) (Q9UM47 whole entry, looked up): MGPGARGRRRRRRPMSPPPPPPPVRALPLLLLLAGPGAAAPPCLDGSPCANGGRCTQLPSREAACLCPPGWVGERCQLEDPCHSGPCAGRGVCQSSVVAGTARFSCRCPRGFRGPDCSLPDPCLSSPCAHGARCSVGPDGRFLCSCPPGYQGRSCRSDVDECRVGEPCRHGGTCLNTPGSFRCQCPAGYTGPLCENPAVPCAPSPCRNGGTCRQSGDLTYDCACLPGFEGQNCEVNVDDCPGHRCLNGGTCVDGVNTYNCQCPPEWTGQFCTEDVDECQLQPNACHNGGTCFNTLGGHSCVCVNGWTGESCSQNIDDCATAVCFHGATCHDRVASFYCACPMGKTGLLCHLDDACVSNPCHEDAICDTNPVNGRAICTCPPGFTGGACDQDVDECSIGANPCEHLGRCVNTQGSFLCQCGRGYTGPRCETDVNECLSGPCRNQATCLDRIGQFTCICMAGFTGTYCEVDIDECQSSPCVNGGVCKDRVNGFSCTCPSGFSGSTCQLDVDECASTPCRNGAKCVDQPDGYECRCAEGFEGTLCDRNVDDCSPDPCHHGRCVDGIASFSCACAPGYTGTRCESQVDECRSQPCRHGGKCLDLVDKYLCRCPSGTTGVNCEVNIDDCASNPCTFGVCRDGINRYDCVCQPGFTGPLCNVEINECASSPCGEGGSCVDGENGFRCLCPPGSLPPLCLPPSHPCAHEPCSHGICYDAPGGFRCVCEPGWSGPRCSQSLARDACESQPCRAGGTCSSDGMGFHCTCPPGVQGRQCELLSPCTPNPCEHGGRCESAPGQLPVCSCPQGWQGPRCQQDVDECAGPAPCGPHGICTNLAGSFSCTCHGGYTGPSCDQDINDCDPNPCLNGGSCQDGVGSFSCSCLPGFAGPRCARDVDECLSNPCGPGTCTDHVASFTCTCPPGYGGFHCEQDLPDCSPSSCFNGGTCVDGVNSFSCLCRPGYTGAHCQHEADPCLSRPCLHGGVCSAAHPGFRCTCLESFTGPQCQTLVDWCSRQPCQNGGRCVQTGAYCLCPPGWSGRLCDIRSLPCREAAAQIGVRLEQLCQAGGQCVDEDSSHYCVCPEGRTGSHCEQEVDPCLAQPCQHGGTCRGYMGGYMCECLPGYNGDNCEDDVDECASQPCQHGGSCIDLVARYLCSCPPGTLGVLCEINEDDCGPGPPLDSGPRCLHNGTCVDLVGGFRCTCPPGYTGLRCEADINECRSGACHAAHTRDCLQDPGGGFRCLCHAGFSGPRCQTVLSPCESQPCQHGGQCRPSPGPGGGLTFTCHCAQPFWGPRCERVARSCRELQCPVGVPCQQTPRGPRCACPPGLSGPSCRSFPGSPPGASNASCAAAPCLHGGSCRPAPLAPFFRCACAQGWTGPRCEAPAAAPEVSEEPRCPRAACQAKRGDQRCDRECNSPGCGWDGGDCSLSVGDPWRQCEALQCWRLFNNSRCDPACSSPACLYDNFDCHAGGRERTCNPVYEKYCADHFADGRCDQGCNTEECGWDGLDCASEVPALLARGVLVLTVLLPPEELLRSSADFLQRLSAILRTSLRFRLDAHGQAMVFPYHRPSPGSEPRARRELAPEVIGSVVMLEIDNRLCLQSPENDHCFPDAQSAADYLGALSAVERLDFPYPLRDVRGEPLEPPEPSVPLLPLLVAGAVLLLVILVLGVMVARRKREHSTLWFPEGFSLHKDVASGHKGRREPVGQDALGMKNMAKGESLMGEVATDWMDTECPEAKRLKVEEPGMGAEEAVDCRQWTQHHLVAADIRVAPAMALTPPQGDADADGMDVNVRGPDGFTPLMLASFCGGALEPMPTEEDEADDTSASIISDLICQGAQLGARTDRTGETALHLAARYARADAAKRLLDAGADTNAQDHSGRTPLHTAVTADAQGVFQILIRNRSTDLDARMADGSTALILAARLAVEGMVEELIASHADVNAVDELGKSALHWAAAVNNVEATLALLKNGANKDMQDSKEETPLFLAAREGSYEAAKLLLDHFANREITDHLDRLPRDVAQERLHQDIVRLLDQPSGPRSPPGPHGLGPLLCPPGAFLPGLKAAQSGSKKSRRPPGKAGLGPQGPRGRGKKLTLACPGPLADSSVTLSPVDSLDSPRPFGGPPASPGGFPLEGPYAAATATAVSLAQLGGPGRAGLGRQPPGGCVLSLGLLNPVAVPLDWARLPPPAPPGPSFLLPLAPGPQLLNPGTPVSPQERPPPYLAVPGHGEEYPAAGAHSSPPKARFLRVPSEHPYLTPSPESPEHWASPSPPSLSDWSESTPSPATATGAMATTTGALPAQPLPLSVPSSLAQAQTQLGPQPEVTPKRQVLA
Chain of Fibroblast growth factor 10 (Homo sapiens) (O15520 whole entry, looked up): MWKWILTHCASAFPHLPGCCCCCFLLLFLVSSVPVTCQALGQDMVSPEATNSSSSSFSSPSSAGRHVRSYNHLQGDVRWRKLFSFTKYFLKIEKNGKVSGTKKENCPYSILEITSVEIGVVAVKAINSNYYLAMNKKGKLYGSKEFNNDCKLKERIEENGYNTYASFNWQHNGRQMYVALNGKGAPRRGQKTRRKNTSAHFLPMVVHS
Chain of Torsin-1A-interacting protein 2 (Homo sapiens) (Q8NFQ8 whole entry, looked up): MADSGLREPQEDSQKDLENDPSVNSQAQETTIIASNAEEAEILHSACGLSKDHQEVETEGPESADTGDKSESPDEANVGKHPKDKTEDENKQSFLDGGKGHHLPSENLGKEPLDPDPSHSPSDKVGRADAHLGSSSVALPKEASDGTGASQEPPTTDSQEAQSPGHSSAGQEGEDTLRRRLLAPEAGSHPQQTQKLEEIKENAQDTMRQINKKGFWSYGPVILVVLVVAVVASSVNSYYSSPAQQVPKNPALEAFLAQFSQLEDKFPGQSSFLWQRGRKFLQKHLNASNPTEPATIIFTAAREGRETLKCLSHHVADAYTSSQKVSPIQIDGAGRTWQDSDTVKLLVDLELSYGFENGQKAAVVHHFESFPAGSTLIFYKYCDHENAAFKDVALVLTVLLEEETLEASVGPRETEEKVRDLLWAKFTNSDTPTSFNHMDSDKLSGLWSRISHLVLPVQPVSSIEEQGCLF
Chain of Epidermal growth factor receptor (Homo sapiens) (P00533 whole entry, looked up): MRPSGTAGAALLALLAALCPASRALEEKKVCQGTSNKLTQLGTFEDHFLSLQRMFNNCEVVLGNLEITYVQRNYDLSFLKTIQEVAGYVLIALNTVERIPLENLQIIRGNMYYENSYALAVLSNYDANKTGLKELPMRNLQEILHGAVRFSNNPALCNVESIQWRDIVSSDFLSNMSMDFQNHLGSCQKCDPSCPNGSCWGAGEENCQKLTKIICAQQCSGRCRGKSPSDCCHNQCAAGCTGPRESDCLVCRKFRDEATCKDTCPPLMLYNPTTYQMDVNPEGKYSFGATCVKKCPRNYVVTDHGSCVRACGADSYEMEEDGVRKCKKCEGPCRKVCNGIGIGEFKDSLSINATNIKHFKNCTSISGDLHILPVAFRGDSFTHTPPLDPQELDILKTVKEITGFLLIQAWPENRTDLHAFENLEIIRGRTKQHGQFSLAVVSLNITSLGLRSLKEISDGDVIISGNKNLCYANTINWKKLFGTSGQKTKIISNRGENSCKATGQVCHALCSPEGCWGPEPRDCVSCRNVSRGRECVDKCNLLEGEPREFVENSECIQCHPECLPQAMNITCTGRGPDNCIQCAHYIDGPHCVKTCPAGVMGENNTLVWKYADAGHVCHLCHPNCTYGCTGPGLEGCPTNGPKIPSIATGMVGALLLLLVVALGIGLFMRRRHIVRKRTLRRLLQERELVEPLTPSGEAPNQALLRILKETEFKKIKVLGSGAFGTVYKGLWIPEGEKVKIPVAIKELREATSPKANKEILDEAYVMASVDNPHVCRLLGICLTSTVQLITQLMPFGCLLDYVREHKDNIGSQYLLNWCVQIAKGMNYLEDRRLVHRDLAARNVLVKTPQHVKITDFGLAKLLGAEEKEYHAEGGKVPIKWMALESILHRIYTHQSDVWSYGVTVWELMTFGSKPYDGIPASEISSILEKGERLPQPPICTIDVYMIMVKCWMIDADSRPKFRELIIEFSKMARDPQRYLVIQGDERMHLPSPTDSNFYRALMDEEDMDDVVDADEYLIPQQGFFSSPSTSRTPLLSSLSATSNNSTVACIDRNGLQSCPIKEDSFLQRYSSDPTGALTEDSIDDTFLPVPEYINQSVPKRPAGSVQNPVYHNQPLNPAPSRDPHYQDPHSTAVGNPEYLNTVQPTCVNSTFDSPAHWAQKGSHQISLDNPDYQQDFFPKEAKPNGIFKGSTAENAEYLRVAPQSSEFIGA
Chain of Follistatin-related protein 3 (Homo sapiens) (O95633 whole entry, looked up): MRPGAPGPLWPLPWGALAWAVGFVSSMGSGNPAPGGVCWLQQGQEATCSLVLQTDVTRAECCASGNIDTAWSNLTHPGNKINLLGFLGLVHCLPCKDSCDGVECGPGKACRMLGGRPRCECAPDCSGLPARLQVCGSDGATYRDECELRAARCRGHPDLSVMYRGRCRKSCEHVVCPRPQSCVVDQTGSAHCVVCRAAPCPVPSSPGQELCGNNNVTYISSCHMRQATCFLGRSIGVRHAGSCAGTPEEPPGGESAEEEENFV

As for `CCOC(=O)C[C@H]1[C@H](OC(=O)c2ccc(C(=O)c3ccccc3)cc2)[C@@H](NC(=O)c2ccc(-c3ccccc3)cc2)c2cc(OCCCO)ccc2N1C(=O)c1ccc2ccccc2n1`, the composite z-score in [1] was 1.44; in [5], 2.29; in test [7] it was -0.19; in test [8], 0.609; in [9] it was 1; in [10], -0.109. For the same compound, the composite z-score in test [11] was 1.02; in [12], -0.301; in test [13], -0.432; in [15] it was 1.29; in test [16] it was 0.838; in [17], 0.519. Moreover, the composite z-score in test [18] was found to be 0.775; in test [19] it was 0.606; in [20], 0.23. The z-score is -1.05 (inactive) in [2]; 0.0048 (inactive) in test [3]; 0.276 (inactive) in [4]; 1.44 (inactive) in test [6]; -0.784 (inactive) in test [14].

Turning to `CO[C@@H]1COC(=O)CC=C[C@@H](C)[C@@H]2C=C[C@H](O)[C@@H](COC(=O)CCC[C@H]1C)O2`, the composite z-score in test [1] was 1.43; in [5], -1.78; in test [7], -0.075; in test [8], 1.65; in test [9], -0.076; in test [10], -0.15. For the same compound, the composite z-score in test [11] is 0.686; in test [12], -0.177; in test [13], -0.899; in test [15] it was 0.375; in test [16], 0.329; in test [17] it was 1.21. For the same compound, the values for the composite z-score in [18], in test [19] and in test [20] were 1.11, 1.25 and 1.45, respectively. Moreover, the z-score in [2] is -0.199 (inactive); in test [3], 0.498 (inactive); in test [4], -0.181 (inactive); in test [6] it was 0.206 (inactive); in [14], -1.09 (inactive).

In the case of `CC(CCN1CCCCc2nc(C)c(C)cc21)=NOC(C)CN1CCCc2nc(C)c(C)cc21` (stereo not given), the composite z-score in test [1] is 1.52; in [5], 2.91; in [7], 0.447; in [8] it was 1.07; in test [9], 1.04; in test [10] it was 0.509. Also, the composite z-score was 1.53 in test [11]; 0.699 in test [12]; -0.324 in test [13]; 1.35 in [15]; 1.32 in [16]; 1.56 in test [17]. Besides, the composite z-score is 1.47 in [18], 1.05 in test [19] and 1.5 in test [20]. Further, the z-score was -1.19 (inactive) in [2]; -1.06 (inactive) in test [3]; -0.321 (inactive) in [4]; 0.162 (inactive) in [6]; 0.506 (inactive) in [14].

In the case of `CC(=O)O[C@H]1C2=C(C(=O)[C@@H]3O[C@@H]31)[C@H]1C(C)O[C@@H]2[C@@]23C(=O)[C@@H]4O[C@@H]4[C@@H](O)C2=CO[C@H](C)[C@@H]13` (stereo not given in full), the composite z-score in [1] was 0.417; in test [5] it was -0.0273; in test [7], -0.265; in test [8] it was -0.0408; in test [9], 0.0275; in test [10], -0.0671. Also, the composite z-score in test [11] was 0.452; in test [12], -0.475; in [13], -0.62; in test [15], 0.374; in test [16], -0.0186; in test [17], 0.197. Also, the composite z-score is -0.0861 in test [18], 0.326 in test [19] and 0.702 in test [20]. The z-score is 0.014 (inactive) in test [2]; -0.361 (inactive) in [3]; 0.465 (inactive) in [4]; 0.16 (inactive) in test [6]; 0.15 (inactive) in [14].
